# High-throughput results deposited in PubChem by National Center for Advancing Translational Sciences (NCATS).
# The list is not random: actives were taken first. Their share in the collection is about 7.5%.
# NPC1 prom act: qHTS Assay for NPC1 Promoter Activators; Potency, µM (highest dose often 9.22 µM), hits mostly activators; Huh7 NPC1 promoter luciferase reporter, 24 h; AID 485313, 2010; hit rate 2.4% among 320,000; note: nearly all actives have a fitted effect of over 60% in size
#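 Stably transfected Huh7 (NPC1 promoter→luciferase), 1500 cells/well in Opti-MEM + 10% FBS, 2 h settle, then compound 24 h at 37 °C. Luminescence after 10 min with Amplite reagent.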
# Rab9 prom act: qHTS Assay for Rab9 Promoter Activators | Potency, µM (doses to about 9.22 µM), actives largely listed as activators | hit rate 2.8% among 320,000 | Huh7 Rab9 promoter-luciferase reporter, luminescence, 24 h; note: nearly all actives have a fitted effect of over 60% in size
#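 Steps: seed 1500 Huh7 Rab9-luc cells per well, rest 2 h at 37 °C; add compound in DMSO; incubate 24 h; add luciferase reagent, 10 min ambient; read luminescence.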
# SMN2 splice up: qHTS Assay for Enhancers of SMN2 Splice Variant Expression; HEK293 SMN2-luciferase splicing reporter, luminescence, 30-36 h; Potency, µM (titrated, usually from 46.1 µM), usual class: activators; hit rate 2.8% among 210,000; AID 1458, 2008; note: nearly all actives have a fitted effect of over 55% in size
#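 HEK293 cells carry an SMN2 […]–luciferase reporter in which exon 7 inclusion puts luciferase in frame. Cells were plated 10-12 h before compound addition, then incubated 30-36 h at 37C. ONE-Glo luminescence was read; sodium butyrate at 4.5 mM final served as control.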
# ELG1 genotox: qHTS screen for small molecules that induce genotoxicity in human embryonic kidney (HEK293T) cells expressing luciferase-tagged ELG1; HEK293T ELG1-luciferase reporter, luminescence, 16 h; Potency, µM (highest dose often 46 µM), hits mostly activators; hit rate 1.3% among 330,000; AID 504466, 2011; note: nearly all actives have a fitted effect of over 60% in size
#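 DMSO vehicle served as control against compound-treated ELG1-luciferase HEK293T cells; exposure lasted 16 hr at 37 °C and 5% CO2, followed by ONE-Glo luminescence detection after 30 min.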
# Luc counter: Counterscreen for Luciferase (Kinase-Glo TM) Inhibition; Luciferin 4-monooxygenase (Photuris pensylvanica), Q27757; Kinase-Glo luciferase, ATP luminescence, 8 min; Potency, µM (titrated, usually from 38.3 µM), actives largely listed as inhibitors; AID 1379, 2008; hit rate 0.28% among 200,000; note: nearly all actives have a fitted effect of over 60% in size
#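 Compounds were added to a substrate mix at pH 7.2 (50 mM imidazole, 10 uM ATP, within the enzyme's linear range), followed by Kinase-Glo detection reagent; luminescence was measured after 8 minutes at ambient temperature.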
# FLuc counter: qHTS profiling assay for firefly luciferase inhibitor/activator using purifed enzyme and Km concentrations of substrates (counterscreen for miR-21 project); purified FLuc, Km substrates, luminescence inhibition; Potency, µM (highest dose often 57.5 µM), usual class: inhibitors; hit rate 6.9% among 360,000; note: nearly all actives have a fitted effect of over 55% in size
# Target sequence (P08659 whole entry, looked up): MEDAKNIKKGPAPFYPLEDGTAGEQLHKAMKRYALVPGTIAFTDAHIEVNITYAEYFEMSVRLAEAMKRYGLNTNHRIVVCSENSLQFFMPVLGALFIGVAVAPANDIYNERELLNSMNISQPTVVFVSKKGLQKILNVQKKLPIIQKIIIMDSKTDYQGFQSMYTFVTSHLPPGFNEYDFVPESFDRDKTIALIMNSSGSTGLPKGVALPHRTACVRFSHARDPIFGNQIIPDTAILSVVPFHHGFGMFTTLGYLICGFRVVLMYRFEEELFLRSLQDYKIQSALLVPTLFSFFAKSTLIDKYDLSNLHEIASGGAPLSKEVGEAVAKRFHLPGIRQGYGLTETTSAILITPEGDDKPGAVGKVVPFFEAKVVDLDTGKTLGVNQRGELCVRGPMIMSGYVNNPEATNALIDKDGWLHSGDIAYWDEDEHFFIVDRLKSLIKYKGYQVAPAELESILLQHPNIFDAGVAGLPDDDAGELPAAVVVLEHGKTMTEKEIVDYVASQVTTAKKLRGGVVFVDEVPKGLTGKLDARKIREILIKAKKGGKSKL
#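 Biochemical qHTS of compounds, final roughly 60 µM downward over six points, against 10 nM purified firefly luciferase using Km concentrations of substrates (10 uM D-luciferin, 10 uM ATP) in Tris acetate pH 7.5 buffer; luminescence output.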
# A number is an active result; - = inactive; ? = inconclusive; . = no result shown; [ ] = dose if it differs, or a comment. Calls come from the whole dose curve; as a rule, active = well fitted curve in the direction sought with a large enough effect; inconclusive = small, poorly fitted or top-dose-only effect, or another doubt; inactive = no such curve, though single readings can be large; an effect the other way counts as inactive or inconclusive.
SMILES,NPC1 prom act,Rab9 prom act,SMN2 splice up,ELG1 genotox,Luc counter,FLuc counter
CC(=O)N1CCN(C(=S)Nc2ccc(SC(F)F)cc2)CC1,-,-,?,-,-,-
CCOc1ccc(NC(=S)NC(=O)c2ccco2)cc1,2µM,1.4µM,.,-,.,11µM
Cc1noc(C)c1C(=O)N1CCC[C@@]2(CCN(c3cccc(-c4ccccc4)c3)C2)C1,.,.,-,.,-,.
CCCc1nnc(NC(=S)Nc2ccccc2)s1,?,2.51µM,?,?,-,?
Cc1csc(SCCN2C(=O)c3ccccc3C2=O)n1,?,?,-,?,-,13µM
COc1ccc(-c2cc(-c3ccccc3)nc3ncnn23)cc1,-,-,-,-,-,-
O=c1oc(CCO)cc2ccc(C#Cc3ccsc3)cc12,?,4µM,.,?,.,?
COc1ccc(OCc2cc(-c3ccc(Cl)cc3)no2)cc1,-,-,-,-,-,-
CCCN1C(=O)c2ccccc2CC1(C)C(=O)NC1CCCCC1 (centres undefined),.,.,-,.,.,-
CC(C)c1ccc(C2=CC(c3ccc(C(C)C)cc3)n3nnnc3N2)cc1 (centres undefined),.,.,.,.,.,2.7µM
CCc1ccc2oc(-c3cccc(NC(=O)C(C)(C)Oc4ccc(Br)cc4)c3)nc2c1,.,.,5.01µM,.,.,2.13µM
O=C(c1cccn1-c1nnc(N2CCCCC2)s1)N1CCN(c2ccccc2)CC1,.,.,.,.,.,-
CCOC(=O)CC(C(=O)OCC)C1CCCCC1=O (centres undefined),.,.,-,.,-,.
CSC(=S)N/N=C(\C)c1ccccc1,-,-,-,?,-,21.3µM
COc1ccccc1N1CCN(CCCNC(=O)C2CCCN(c3ncnc4c3nc3n4CCCCC3)C2)CC1 (centres undefined),-,-,.,-,.,-
O=S(=O)(NC(=NCc1ccccc1)c1ccc(F)cc1)c1ccc(Cl)cc1,-,-,-,-,-,-
CC(C)C(=O)Nc1nnc(NC(=S)Nc2ccccc2)s1,?,4.47µM,-,?,-,21.3µM
COc1ccc(C(c2c(C)[nH]n(-c3ccccc3)c2=O)c2c(C)[nH]n(-c3ccccc3)c2=O)cc1OC,-,-,-,-,-,19µM
Fc1ccc(CSc2nnc(-c3ccccn3)o2)cc1,1.4µM,2.2µM,.,?,.,11µM
O=C(NNC(=O)c1cc(-c2cccnc2)nc2ccccc12)Nc1ccc(Cl)cc1,-,-,-,-,-,24µM
O=C(NC1CCCCC1)c1cc(S(=O)(=O)N2CCCC2)ccc1Cl,-,-,.,-,.,-
COC(=O)c1ccc(OCC(=O)c2ccc(C)c(C)c2)cc1,-,-,-,-,-,?
Cc1c([N+](=O)[O-])cc(C(=O)Nc2ccc3ncccc3c2)cc1[N+](=O)[O-],-,-,.,-,.,-
Cc1cc2nc(-c3ccc(SCC(=O)Nc4ccc(S(=O)(=O)NC5CC5)cc4)nc3)[nH]c2cc1C,2.8µM,1.4µM,3.5µM,?,-,0.11µM
Cc1ccc(NC(=O)c2ccc3c(c2)C(=O)N(Cc2cccnc2)C3=O)c(C)c1,-,-,-,-,-,-
SMILES,NPC1 prom act,Rab9 prom act,SMN2 splice up,ELG1 genotox,Luc counter,FLuc counter
Cc1coc2cc3oc(=O)c(CCC(=O)NCCN4CCOCC4)c(C)c3cc12,-,-,.,-,.,-
COc1ccc(-c2cc3nc4n(c(=O)c3s2)CCCCC4)cc1,0.63µM,0.71µM,.,2.6µM,.,1.3µM
COCC(=O)OCC(=O)c1cc(C)n(-c2ccc(Br)cc2)c1C,-,-,-,-,-,12µM
CN(C)S(=O)(=O)c1ccc(C(=O)NCCS(=O)(=O)N2CCN(c3ccc(F)cc3)CC2)cc1,-,-,.,-,.,-
COc1ccc(N=C(C)C2=C(O)c3ccccc3C2=O)cc1,0.71µM,0.45µM,5µM,2.6µM,-,0.95µM
CCCC(=O)Nc1nnc(S(=O)(=O)N2CCCC2)s1,-,-,.,-,.,-
NNc1nc(-c2ccccc2Cl)nc2ccccc12,-,-,.,-,.,-
CCOC(=O)c1cccc(NC(=O)c2cnccn2)c1,2.8µM,?,?,?,-,-
O=C(/C=C/c1ccc(Cl)c(Cl)c1)n1cccn1,-,-,-,-,-,2.69µM
Cc1occc1C(=O)N/N=C/c1ccc(Br)s1,?,2.8µM,.,?,-,15µM
CCOc1ccccc1C(=O)Oc1c(S(=O)(=O)c2ccc(C)cc2)c(C)nn1-c1ccccc1,.,.,-,.,.,?
O=C(N/N=C/c1ccccc1[N+](=O)[O-])c1cccs1,?,2.5µM,.,?,.,6.7µM
COc1cccc(-c2nc3c(C#N)c[nH]n3c2NC2CCCC2)c1OC,.,.,.,.,.,-
COc1ccccc1-c1cc(C(=O)NCc2ccc(F)cc2)no1,-,-,-,-,-,?
Oc1ccc(-c2csc(Nc3ncccn3)n2)cc1,2µM,0.56µM,25µM,4.6µM,-,3µM
CCOc1cc(C(c2c(C)[nH]n(-c3ccccc3)c2=O)c2c(C)[nH]n(-c3ccccc3)c2=O)ccc1O,.,.,-,.,.,12µM
